ALR H2O2 inh – human ALR oxidase inhibition via reduced H2O2. P55789. purified ALR, DTT oxidation, H2O2 HRP-luminol luminescence. inhibition, % (no concentration beside the values). 290,000 compounds, 3.8% hits;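 active = mean replicate inhibition above about 79%, with every replicate also reaching it, limit read from the data; inconclusive = only one of the two criteria met; inactive = mean below limit and not every replicate reaching it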
Target sequence (P55789 whole entry, looked up): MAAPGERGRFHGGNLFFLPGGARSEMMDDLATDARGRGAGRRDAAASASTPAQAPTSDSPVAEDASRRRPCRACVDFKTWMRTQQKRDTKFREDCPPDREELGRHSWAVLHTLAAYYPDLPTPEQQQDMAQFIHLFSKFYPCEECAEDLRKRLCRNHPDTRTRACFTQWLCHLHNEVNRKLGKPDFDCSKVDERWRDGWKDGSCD
ARNT TACC3 PPI – disruptors of human ARNT/TACC3 interaction; 390,000 compounds, 0.66% hits; AlphaScreen His-ARNT PAS-B/GST-TACC3 binding, luminescence; TACC3 fragment carries E629A point mutation; AID 623870; inhibition, % at 9.99 µM; Q9Y6A5;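 active = mean inhibition of replicates at least 50% and at least half of replicates each reaching 50%; inconclusive = half or more replicates reach 50% but mean below 50%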;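 note: 0% = complete ARNT plus TACC3 wells and 100% = ARNT alone without TACC3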
CendR NRP1 mod – modulators of CendR peptide binding to human neuropilin-1; O14786; FAM-RPARPAR peptide binding to NRP-1, fluorescence polarization; inhibition, % at 25 µM; 360,000 compounds, 0.85% hits;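 active = inhibition or corrected inhibition above about 18%, plus a signal ratio from 0.5 to 1.5, limit read from the data, passing the limit was not always enough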
PglD DTNB – inhibitors of Campylobacter jejuni PglD acetyltransferase; inhibition, % at 12.5 µM; purified PglD enzyme, DTNB colorimetric CoA detection; AID 602405; 360,000 compounds, 0.098% hits; in the data active = inhibition above about 16%, passing the limit was not always enough; inconclusive = no clear call, values can overlap the other calls
ERp5 block – blocks human ERp5 reductase activity on insulin | Q15084 | ERp5 insulin aggregation, absorbance 650 nm, 90 min | inhibition, % at 9.99 µM | 350,000 compounds, 0.05% hits | AID 651711;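 active = mean replicate inhibition above about 25%, with every replicate also reaching it, limit read from the data, passing the limit was not always enough; inconclusive = only one of those two criteria met; inactive = neither criterion met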
Target sequence (Q15084 whole entry, looked up): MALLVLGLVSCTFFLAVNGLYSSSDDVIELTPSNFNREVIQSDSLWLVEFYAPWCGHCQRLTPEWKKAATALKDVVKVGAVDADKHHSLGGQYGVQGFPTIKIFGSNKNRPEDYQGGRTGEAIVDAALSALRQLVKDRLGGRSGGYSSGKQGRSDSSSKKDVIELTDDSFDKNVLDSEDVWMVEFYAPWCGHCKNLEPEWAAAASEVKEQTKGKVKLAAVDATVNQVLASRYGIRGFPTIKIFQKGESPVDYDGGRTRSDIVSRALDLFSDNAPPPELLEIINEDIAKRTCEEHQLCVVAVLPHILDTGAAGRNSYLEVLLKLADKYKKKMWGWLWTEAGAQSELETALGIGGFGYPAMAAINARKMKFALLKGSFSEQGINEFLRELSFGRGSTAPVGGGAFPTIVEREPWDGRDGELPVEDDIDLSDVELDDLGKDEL
PDI turbidity – PDI (human) enzyme inhibition | PDI insulin aggregation turbidity, A650, 90 min | P07237 | inhibition, % at 10 µM | 350,000 compounds, 0.052% hits | AID 588391;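 active = mean inhibition across replicates of 30% or more, whatever share of single replicates reach that level; inconclusive = mean inhibition below 30% while every single replicate reaches 30%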
* marks the source's active call; other numbers are inactive results; u = inconclusive; x = no result shown. Only a selection was taken, and hits are over-represented in it overall.

SMILES	ALR H2O2 inh	ARNT TACC3 PPI	CendR NRP1 mod	PglD DTNB	ERp5 block	PDI turbidity
Cc1cc(=O)[nH]c(N/N=C/c2ccc(O)c(O)c2)n1	99.4*	67.4*	0.5	x	1.9	-1.2
Cc1nn2c(NCCOCCO)c3c(nc2c1-c1ccccc1)CCC3	55.8	5.8	19.1	7.5	0.6	-1.4
CCCCC1CCC(C(=O)NC2CCS(=O)(=O)C2)CC1 (stereo unspecified)	-1.5	-4.9	38.2*	-2.8	x	14.0
COc1ccc(-c2nc(CSCC(=O)N3CCc4ccccc43)c(C)o2)cc1OC	99.4*	-3.6	-14.4	x	x	7.8
CCN(CC)c1ccc(/C=N/NC(=O)c2ccco2)cc1	x	-1.0	-3.8	-14.1	x	-11.8
Cc1cc(NC(=O)CSc2nc(C)c(C)n2CC(C)C)no1	92.7*	5.9	-2.7	-2.7	3.0	7.2
C=CCOc1ccc2c(c1)C(=NO)c1cc(OCC=C)ccc1-2	-3.6	0.4	-5.9	-1.8	5.0	1.7
Cc1cccc(-c2cnn(-c3cccc([N+](=O)[O-])c3)c2N)c1	92.5*	-4.5	3.8	x	-3.0	-2.9
COc1cc(/C=N/NC(=O)c2cc(C34CC5CC(CC(C5)C3)C4)[nH]n2)ccc1O	53.5	x	-2.1	x	x	-3.0
CC(C)(C)N(NC(=O)Nc1ccc(Cl)cc1)C(=O)c1ccccc1	5.4	27.9	29.3*	-4.6	x	0.5
CC1CCCCN1CC(=O)Nc1ccc(Oc2ccccc2)cc1 (stereo unspecified)	-2.3	-1.1	-0.2	4.4	x	-7.6
CCOc1ccc(/C(O)=C/C(=O)C(=O)Nc2ccc(S(=O)(=O)NC(C)=O)cc2)cc1	98.0*	11.9	-17.6	x	-3.6	7.7
S=C(NCc1ccco1)N/N=C/c1ccncc1	7.4	0.4	10.0	x	-4.5	5.9
CCOc1ccc2c(c1)C(C)=CC(C)(C)N2C(=O)Nc1ccccc1F	-86.2	0.9	-0.3	-1.3	5.7	-3.9
COc1ccc(NC(=O)/C(C#N)=C/c2ccc(Br)o2)cc1	-9.0	4.7	-6.7	-0.1	x	1.9
COc1cc(/C(C)=N/N2CCN(Cc3ccc(C)cc3)CC2)ccc1O	89.2*	1.1	15.4	-1.5	-2.3	1.5
CCCOc1ccc(Br)cc1CSC(=N)N	-55.5	-21.4	1.4	0.5	2.7	-15.0
COc1ccc(CC(=O)Nc2ccccc2N2CCCC2)cc1OC	97.8*	-0.5	-10.7	-5.0	-11.3	7.1
O=C(NNc1nc2cc3c(cc2s1)OCO3)c1cccc(F)c1	2.7	1.2	-6.1	3.3	2.0	-7.9
CCCc1c(O)c2ccccc2[nH]c1=O	-1.2	-10.2	26.0*	5.0	x	7.7
CC(CCc1ccccc1)NC(=O)CN1CCN(c2ccc(O)cc2)CC1 (stereo unspecified)	99.9*	-9.5	2.2	-2.2	-9.1	9.3
COc1ccccc1-c1ccc2n(c1=O)C[C@@H]1[C@@H](CO)[C@H](C(=O)N(C)C)N[C@H]21	x	5.0	x	-2.2	-2.7	x
Cc1ccc(Cn2c(SCC(=O)Nc3cc(C)on3)nc3ccccc3c2=O)cc1	-11.0	0.6	27.6*	-7.2	x	9.1
COc1ccccc1-c1ccc2c(c1)[C@H]1[C@H](CCN1C(=O)C1CCCC1)[C@@H](CO)N2	x	x	x	x	1.5	x
CCC(=O)Nc1ccc2c(c1)C(=O)N(C)[C@@H]1CC[C@@H](CC(=O)NCC3CC3)O[C@H]1CO2	x	17.8	x	4.1	-1.2	x
SMILES	ALR H2O2 inh	ARNT TACC3 PPI	CendR NRP1 mod	PglD DTNB	ERp5 block	PDI turbidity
Cc1noc(C)c1NC(=O)Nc1ccc2c(c1)CC(=O)N([C@H](C)CO)C[C@H](C)[C@@H](CN(C)S(=O)(=O)c1cn(C)cn1)O2	x	-1.8	x	0.1	x	x
Cc1ccccc1CN(C)C[C@H]1OCc2cnnn2CCCC(=O)N([C@H](C)CO)C[C@H]1C	x	-0.4	x	-2.2	-1.4	x
CCOC(=O)Cc1csc(NC(=O)Nc2ccc(Cl)cc2)n1	7.8	-2.7	26.4*	x	3.9	-3.4
C=CCn1c(C)csc1=Nc1ccccc1C	98.9*	11.2	11.8	2.6	-2.5	0.4
C=CCNC(=O)C1CC2Cn3c(nc4cc5ccccc5cc43)C2N1C (stereo unspecified)	x	-1.4	18.9*	-4.4	-6.0	4.3
Cc1cccc(C)c1N1CCN(c2n[nH]c(N)n2)CC1	96.2*	-1.9	-1.3	x	7.7	-4.2
CCCC1=NN2C(=N)/C(=C\c3cc(C)n(Cc4ccccc4)c3C)C(=O)N=C2S1	6.0	-0.1	13.0	-3.2	-2.3	5.6
O=C(Cc1cccs1)N/N=C/c1ccccc1	-3.7	-4.2	-10.2	5.0	-0.2	-8.7
CC(=O)N1[C@H](Cc2ccccc2)C=C[C@]1(C)C(=O)NCCc1c[nH]c2ccccc12	99.2*	0.3	12.3	-0.4	1.5	1.6
COc1ccc(NC(=O)Cn2nnc(C(=O)NCc3cccs3)c2N)c(OC)c1	-4.6	x	-4.5	-1.9	-6.8	3.7
Oc1ccc(-c2n[nH]c(C(F)(F)F)c2-c2ccccc2)c(O)c1	97.3*	x	-2.7	x	-2.0	-5.7
CCNc1ccc(N=Nc2c(C)n(C)n(-c3ccccc3)c2=O)cc1	98.7*	x	-28.2	x	-1.0	4.3
CC(=O)Nc1cccc(NC(=O)c2cccc(Cl)c2)c1	x	x	11.5	-6.2	-4.0	1.6
C[C@H](CO)N1C[C@H](C)[C@@H](CN(C)S(C)(=O)=O)Oc2ccc(NS(=O)(=O)c3cccs3)cc2CC1=O	x	-21.9	x	-1.9	-4.1	x
O=C(CCC(=O)c1cccs1)Nc1nnc(C2CC2)s1	-4.4	-3.2	-1.3	1.8	x	-13.6
COc1ccc(CN(C)C[C@H]2Oc3ccc(NS(=O)(=O)c4ccc(C)cc4)cc3C(=O)N([C@H](C)CO)C[C@@H]2C)cc1	x	7.7	x	2.0	0.6	x
CC(C)NC(=O)Nc1ccc2c(c1)C(=O)N([C@@H](C)CO)C[C@@H](C)[C@@H](CN(C)C(=O)c1ccncc1)OCCCC[C@@H](C)O2	x	-0.8	x	1.7	2.5	x
O=C(NCc1ccco1)c1ccc2c(c1)N(Cc1ccccc1)CCS2	97.8*	29.0	1.0	x	4.0	0.7
Clc1ccc(N2N=C(c3cccs3)CC2c2ccco2)cc1 (stereo unspecified)	-5.4	1.7	-16.3	x	x	3.5
CN(C)C(=O)C[C@H]1CC[C@@H]2[C@H](COC[C@H](O)CN2Cc2ccc(C(F)(F)F)cc2)O1	x	-5.4	x	-2.1	x	x
CC1=NN(C(N)=S)C(=O)C1N=Nc1ccc(C)cc1C (stereo unspecified)	94.1*	x	x	x	x	x
O=c1[nH]c2ccccc2c2nc3ccccn3c12	4.0	14.6	-6.2	-2.5	x	4.3

Screens deposited in PubChem by several laboratories.
